# From PubChem BioAssay (NCATS)
# Results filed as inconclusive are left out. A call without a number means that no potency is given here. Values without a mark were called inactive. Active and inactive are the calls of the source. Calls come from the whole dose curve; as a rule, active = well fitted curve in the direction sought with a large enough effect; inconclusive = small, poorly fitted or top-dose-only effect, or another doubt; inactive = no such curve, though single readings can be large; an effect the other way counts as inactive or inconclusive.
# How the values were obtained:
# [1] = qHTS of pediatric cancer cell lines to identify multiple opportunities for drug repurposing: Primary screen for Rh30 cells (AID 1347107); conditions: Rh30 rhabdomyosarcoma viability, CellTiter-Glo luminescence, 48 h; series mostly up to 46 µM; note: nearly all actives have a fitted effect of over 75% in size
# Outline: (§1)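 Cells (500-1,000/well) in growth media were settled 5 h at 37 degrees C, then given compounds for 48 h. Viability was read as CellTiter-Glo luminescence. Primary runs used MIPE at 11 points (0.78 nM-46 µM) and NPC at 8 points (0.59 nM-46 µM); follow-ups used 11 points.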
# [2] = qHTS of pediatric cancer cell lines to identify multiple opportunities for drug repurposing: Primary screen for Rh41 cells (AID 1347108); conditions: Rh41 rhabdomyosarcoma viability, CellTiter-Glo luminescence, 48 h; series mostly up to 46 µM; note: nearly all actives have a fitted effect of over 70% in size;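 for activity change, negative = cytotoxic: luminescence drop marks cytotoxic hits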
# Outline: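 500-1,000 cells/well; 5 h pre-incubation 37 °C/5% CO2; compound pinned; 48 h; CellTiter-Glo, 15 min RT; luminescence. MIPE 11-pt from 0.78 nM, NPC 8-pt from 0.59 nM final. Bortezomib 2.3 µM final as positive control.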
# [3] = qHTS of pediatric cancer cell lines to identify multiple opportunities for drug repurposing: Confirmatory screen for NB1643 cells (AID 1347109); conditions: NB1643 neuroblastoma cell viability; series mostly up to 45.9 µM; note: nearly all actives have a fitted effect of over 45% in size
# Outline: as §1
# [4] = qHTS of pediatric cancer cell lines to identify multiple opportunities for drug repurposing: Confirmatory screen for SK-N-MC cells (AID 1347111); conditions: SK-N-MC cell viability; series mostly up to 45.9 µM;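 note: cells exposed to compound for 48 h before the readout; nearly all actives have a fitted effect of over 70% in size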
# Outline: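 Metabolically active cells were quantified by ATP-dependent luminescence (CellTiter-Glo, 15 min at room temperature) following 48 h treatment. Cells had been plated at 500-1,000 per well and settled for 5 h beforehand.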
# [5] = qHTS of pediatric cancer cell lines to identify multiple opportunities for drug repurposing: Confirmatory screen for BT-12 cells (AID 1347112); conditions: BT-12 rhabdoid tumor cells, viability; series mostly up to 45.9 µM; note: nearly all actives have a fitted effect of over 55% in size
# Outline: as §1
# [6] = qHTS of pediatric cancer cell lines to identify multiple opportunities for drug repurposing: Confirmatory screen for DAOY cells (AID 1347114); conditions: DAOY medulloblastoma cells viability, cytotoxicity qHTS; series mostly up to 45.9 µM; note: nearly all actives have a fitted effect of over 65% in size
# Outline: (§2)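 Viability measured as metabolically active cells via CellTiter-Glo luminescence following 48 hours of compound exposure, 11-point dilutions in confirmatory testing. 500-1,000 cells/well plated 5 hours before dosing; controls were DMSO and 2.3 µM bortezomib.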
# [7] = qHTS of pediatric cancer cell lines to identify multiple opportunities for drug repurposing: Confirmatory screen for NB-EBc1 cells (AID 1347115); conditions: NB-EBc1 neuroblastoma cells, viability (cytotoxicity); series mostly up to 45.9 µM;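 note: cells exposed to compound for 48 h before the viability read; nearly all actives have a fitted effect of over 45% in size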
# Outline: as §1
# [8] = qHTS of pediatric cancer cell lines to identify multiple opportunities for drug repurposing: Confirmatory screen for SJ-GBM2 cells (AID 1347116); conditions: SJ-GBM2 glioblastoma cells, viability; series mostly up to 45.9 µM; note: nearly all actives have a fitted effect of over 60% in size
# Outline: as §2
# [9] = qHTS of pediatric cancer cell lines to identify multiple opportunities for drug repurposing: Confirmatory screen for A673 cells (AID 1347110); conditions: A673 Ewing sarcoma cell viability; series mostly up to 45.9 µM;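 note: cells exposed to compound for 48 h before the viability read; nearly all actives have a fitted effect of over 65% in size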
# Outline: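 Cells plated at 500-1,000/well were treated five hours later with multi-point dilutions up to 46 µM final. After two days, CellTiter-Glo was added and luminescence read.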
# [10] = qHTS of pediatric cancer cell lines to identify multiple opportunities for drug repurposing: Confirmatory screen for LAN-5 cells (AID 1347113); conditions: LAN-5 neuroblastoma cell viability; series mostly up to 45.9 µM; note: nearly all actives have a fitted effect of over 65% in size
# Outline: as §1
# Potency is the fitted concentration of half-maximal effect.
smiles,measurement,setting,value
CC(C)Cc1ccc(CC(=O)O)cc1,Potency,[1],inactive
same,Potency,[2],inactive
CCCCCCCCCCCCCC[N+](C)(C)Cc1ccccc1,Potency,[2],18.8 µM (active)
CCCCCCCCCCCCCCCCO,Potency,[1],inactive
same,Potency,[2],inactive
CCN[C@@H]1C[C@H](N)[C@@H](OC2OC(CN)=CCC2N)[C@H](O)[C@H]1O[C@H]1OC[C@](C)(O)[C@H](NC)[C@H]1O (stereo partly specified),"activity change, negative = cytotoxic",[1],14.5% [at 0.597 µM]
same,"activity change, negative = cytotoxic",[3],11.9% [at 0.556 µM]
same,"activity change, negative = cytotoxic",[4],-2.44% [at 0.556 µM]
same,"activity change, negative = cytotoxic",[5],-6.5% [at 0.556 µM]
same,"activity change, negative = cytotoxic",[6],15.9% [at 0.556 µM]
same,"activity change, negative = cytotoxic",[7],-1.08% [at 0.556 µM]
same,"activity change, negative = cytotoxic",[8],5.75% [at 0.556 µM]
COc1cc(C)nc(-n2nc(C)cc2OC)n1,Potency,[1],inactive
same,Potency,[2],inactive
Oc1ccccc1C=NCc1ccccc1,Potency,[1],inactive
same,Potency,[2],inactive
CC(=O)Nc1ccc(CC(=O)O)cc1,Potency,[1],inactive
same,Potency,[2],inactive
C[C@H]1O[C@@H](O[C@H]2CC[C@@]3(C)[C@H](CC[C@@H]4[C@@H]3C[C@@H](O)[C@]3(C)[C@@H](C5=CC(=O)OC5)CC[C@]43O)C2)C[C@H](O)[C@@H]1O[C@H]1C[C@H](O)[C@H](O[C@H]2C[C@H](O)[C@H](O[C@@H]3O[C@H](CO)[C@@H](O)[C@H](O)[C@H]3O)[C@@H](C)O2)[C@@H](C)O1,Potency,[1],inactive
same,Potency,[3],0.414 µM (active)
same,Potency,[9],0.737 µM (active)
same,Potency,[4],0.414 µM (active)
same,Potency,[5],0.293 µM (active)
same,Potency,[10],0.414 µM (active)
same,Potency,[6],0.117 µM (active)
same,Potency,[7],0.369 µM (active)
same,Potency,[8],0.465 µM (active)
NCCNc1cccc2ccccc12,Potency,[1],inactive
same,Potency,[2],inactive
CN(C)C(=O)Nc1ccc(Cl)c(Cl)c1,Potency,[1],inactive
same,Potency,[2],inactive
same,Potency,[9],inactive
same,Potency,[6],inactive
same,Potency,[7],23.3 µM (active)
O=C(Oc1cccc2cccnc12)c1ccccc1,Potency,[5],9.27 µM (active)
same,Potency,[10],9.27 µM (active)
same,Potency,[6],inactive
same,Potency,[8],inactive
CC(=O)Nc1ccc(S(=O)(=O)Nc2ccc([N+](=O)[O-])cc2)cc1,Potency,[1],inactive
same,Potency,[2],inactive
CCN(CC)CCOc1ccc2c(c1)C(=O)c1cc(OCCN(CC)CC)ccc1-2,Potency,[1],inactive
same,Potency,[3],18.5 µM (active)
same,Potency,[4],7.37 µM (active)
same,Potency,[10],11.7 µM (active)
COc1ccc(C(=O)c2ccccc2)c(O)c1,Potency,[1],inactive
same,Potency,[3],inactive
same,Potency,[9],inactive
same,Potency,[4],inactive
same,Potency,[5],inactive
same,Potency,[10],inactive
same,Potency,[6],inactive
same,Potency,[7],inactive
same,Potency,[8],inactive
COc1ccc(C(Cl)=C(c2ccc(OC)cc2)c2ccc(OC)cc2)cc1,Potency,[1],inactive
same,Potency,[2],inactive
CCCCCCCCCCC[C@@H](C[C@@H]1OC(=O)[C@H]1CCCCCC)OC(=O)[C@H](CC(C)C)NC=O,Potency,[1],inactive
same,Potency,[2],inactive
same,Potency,[3],inactive
same,Potency,[9],inactive
same,Potency,[5],inactive
same,Potency,[10],inactive
same,Potency,[6],inactive
same,Potency,[7],inactive
same,Potency,[8],inactive
Cc1c[nH]c2ccccc12,Potency,[1],inactive
same,Potency,[2],inactive
CC(C)Cn1cnc2c1c(=O)n(C)c(=O)n2C,Potency,[1],inactive
same,Potency,[2],inactive
NC1CCN(c2nc3c(cc2F)c(=O)c(C(=O)O)cn3-c2ccc(F)cc2F)C1 (stereo unspecified),Potency,[1],inactive
same,Potency,[2],inactive
O=C(CCCN1CC=C(n2c(=O)[nH]c3ccccc32)CC1)c1ccc(F)cc1,Potency,[3],inactive
same,Potency,[9],inactive
same,Potency,[10],inactive
same,Potency,[7],inactive
same,Potency,[8],inactive
CCCCCCCCCCCCOCCOCCOCCOCCOCCOCCOCCOCCOCCO,Potency,[1],inactive
same,Potency,[3],inactive
same,Potency,[6],14.7 µM (active)
same,Potency,[8],inactive
CC1CCc2c(N3CCC(O)CC3)c(F)cc3c(=O)c(C(=O)O)cn1c23 (stereo unspecified),Potency,[1],inactive
same,Potency,[2],inactive
same,Potency,[10],inactive
same,Potency,[7],inactive
O=C(CN1CCN(Cc2ccc3c(c2)OCO3)CC1)N1c2ccccc2Sc2ccccc21,Potency,[1],inactive
same,Potency,[2],inactive
CCc1oc2ccccc2c1C(=O)c1cc(I)c(O)c(I)c1,Potency,[1],inactive
same,Potency,[2],inactive
Nc1nc(Cl)nc2c1ncn2[C@@H]1O[C@H](CO)[C@@H](O)[C@@H]1F,Potency,[1],inactive
same,Potency,[2],inactive
same,Potency,[3],1.47 µM (active)
same,Potency,[9],1.04 µM (active)
same,Potency,[4],0.0928 µM (active)
same,Potency,[10],1.65 µM (active)
same,Potency,[8],0.233 µM (active)
CCOc1ccccc1OCCN[C@H](C)Cc1ccc(OC)c(S(N)(=O)=O)c1,Potency,[1],inactive
same,Potency,[2],inactive
CCN(CC)CCOC(=O)C(Cc1cccc2ccccc12)CC1CCCO1 (stereo unspecified),Potency,[1],inactive
same,Potency,[2],inactive
O=[N+]([O-])c1ccc(/C=N\O)o1,Potency,[1],inactive
same,Potency,[3],inactive
same,Potency,[9],inactive
same,Potency,[4],5.85 µM (active)
same,Potency,[5],inactive
same,Potency,[10],inactive
same,Potency,[8],0.928 µM (active)
FC1(F)C(F)(F)C(F)(F)C2(F)C(F)(F)C(F)(F)C(F)(F)C(F)(F)C2(F)C1(F)F (stereo unspecified),Potency,[1],inactive
same,Potency,[2],inactive
Cc1cccc(C)c1NC(=O)CN1CCCCCC1,Potency,[1],inactive
same,Potency,[2],inactive
CN1CCN(c2c(F)cc3c(=O)c(C(=O)O)cn4c3c2SCC4)CC1,Potency,[1],inactive
same,Potency,[2],inactive
COc1ccc(CCN(C)CCCN2CCc3cc(OC)c(OC)cc3CC2=O)cc1OC,Potency,[1],inactive
same,Potency,[2],inactive
C[C@@]12C(=O)OC(=O)[C@]1(C)C1CCC2O1,Potency,[2],2.66 µM (active)
same,Potency,[3],2.93 µM (active)
same,Potency,[9],7.37 µM (active)
same,Potency,[4],3.29 µM (active)
same,Potency,[5],8.27 µM (active)
same,Potency,[10],2.93 µM (active)
same,Potency,[6],2.93 µM (active)
same,Potency,[7],5.22 µM (active)
same,Potency,[8],8.27 µM (active)
CCN1/C(=C/C=C/c2sc3ccccc3[n+]2CC)Sc2ccccc21,Potency,[1],3.26 µM (active)
same,Potency,[2],1.64 µM (active)
same,Potency,[3],1.31 µM (active)
same,Potency,[9],0.456 µM (active)
same,Potency,[4],0.827 µM (active)
same,Potency,[5],1.17 µM (active)
same,Potency,[10],0.737 µM (active)
same,Potency,[6],0.362 µM (active)
same,Potency,[7],2.61 µM (active)
same,Potency,[8],2.04 µM (active)
CCN(CC)CCNC(=O)COc1ccc(OC)cc1,Potency,[1],inactive
same,Potency,[2],inactive
O=C1OC2(c3ccccc31)c1cc(Br)c(O)c(Br)c1Oc1c2cc(Br)c(O)c1Br,Potency,[1],inactive
same,Potency,[2],inactive
NC(N)=NN=C(/C=C/c1ccc([N+](=O)[O-])o1)/C=C/c1ccc([N+](=O)[O-])o1,Potency,[1],3.35 µM (active)
same,Potency,[2],1.19 µM (active)
same,Potency,[3],1.17 µM (active)
same,Potency,[9],2.61 µM (active)
same,Potency,[5],9.27 µM (active)
same,Potency,[10],1.17 µM (active)
same,Potency,[6],3.29 µM (active)
same,Potency,[8],2.93 µM (active)
Cc1cccc(C)c1NC(=O)CN1CCCC1,Potency,[1],inactive
same,Potency,[2],inactive
